Compound activity from PubChem.
KCNQ2 inh = KCNQ2 (rat) channel inhibition; O88943; B-score at 10 µM; hit rate 1.1% among 310,000; AID 2156; CHO-K1 KCNQ2, FluxOR thallium flux, 20 min; active compounds read low;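 active means fluorescence ratio B-score at most minus 3 library SDs, with starting brightness B-score within 2 library SDs, cut at about -5.5 in these data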
KCNQ2 enhance = enhances the rat KCNQ2 potassium channel. hit rate 0.54% among 310,000. CHO-K1 KCNQ2, FluxOR thallium flux fluorescence; active compounds read high. B-score at 10 µM. AID 2239;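 active means fluorescence ratio B-score at least 3 SD of library B-scores, with initial fluorescence B-score within 3 of them, cut at about 5.3 in these data; same plate scores as AID 2156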;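 further: B-score of peak minus minimum over baseline fluorescence ratio after K+ and Tl+ stimulus; positive B-score means potentiation of KCNQ2 with more thallium influx and brighter signal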
KCNQ2 inh conf = confirmation of rat KCNQ2 potassium channel inhibitors. AID 493025. shares compounds with KCNQ2 inh. KCNQ2-expressing cells, thallium flux, inhibition; active compounds read low. activity change, negative = inhibition, % at 10 µM. hit rate 57% among 1,000;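 further: 0% = vehicle wells and values are ratio percent relative to vehicle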
KCNQ1 spec = selectivity of KCNQ2 inhibitors against human KCNQ1; KCNQ1-expressing cells, FluxOR thallium flux fluorescence; active compounds read low; activity change, negative = inhibition, % at 10 µM; shares compounds with KCNQ2 inh; hit rate 15% among 1,000;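 active means activity change at least 3 SD of negative controls below their mean in both duplicate wells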;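 further: CHO cells stably transfected with KCNQ1 and depolarized by potassium stimulus; peak minus minimum fluorescence over baseline after thallium addition; 0% = vehicle negative control and -100% = blank without thallium stimulus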
CHO Tl ctr = KCNQ2 inhibitor counter-screen hit in parental CHO cells. shares compounds with KCNQ2 inh. thallium flux counter-screen; active compounds read low. activity change, % at 10 µM. hit rate 14% among 1,000. AID 493029;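 further: 0% = vehicle negative controls with stimulus buffer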
KCNQ2 patch conf = blocks rat KCNQ2 current in automated patch clamp; shares compounds with KCNQ2 inh; KCNQ2-expressing cells; calls only at 10 µM; hit rate 49% among 550
The depositor's hits bear a star; i = inactive; . = no result shown; + = active, no number. Only some compounds are listed: those with a hit (about 1.6% of all), similar ones and a draw of the others. Unless noted, how the calls were made is not given here.

SMILES | KCNQ2 inh | KCNQ2 enhance | KCNQ2 inh conf | KCNQ1 spec | CHO Tl ctr | others
CCn1c2ccccc2c2cc(NC(=O)C(C)Oc3ccccc3)ccc21 (stereo not given) | i | . | . | . | .
COc1cccc(NC(=O)c2cc3ccccc3o/c2=N\O)c1 | i | . | . | . | .
CC1CCN(c2ccccc2NC(=O)c2ccc(F)cc2)CC1 | -9.28* | -9.28 | -17.0%* | i | i | KCNQ2 patch conf=i
CCOC(=O)N1CCc2c(sc3c2c(=O)n(Cc2ccccc2)c(=O)n3Cc2cccc(C)c2)C1 | -8.59* | -8.59 | -43.5%* | -30.0%* | -28.0%* | KCNQ2 patch conf=i
Cc1ccc(C)c(N(CC(=O)NC(C)C)C(=O)CCC(=O)Nc2ccccn2)c1 | i | . | . | . | .
N#C/C(=C/c1ccc(N2CCCCCC2)o1)c1ccc(Cl)cc1 | -8.38* | -8.38 | -31.0%* | -28.0%* | -22.5%* | KCNQ2 patch conf=i
Cc1ccc(NC(=O)c2cc(C)nc3ccccc23)cc1 | i | 0.37 | . | . | .
COC(=O)c1c(-c2c(Cl)cccc2Cl)noc1NC(=O)NN1CCOCC1 | i | . | . | . | .
Cc1ccc(-c2cc(-c3ccccc3)nc(Cl)n2)cc1 | -8.3* | -8.3 | i | i | i
Cc1ccnc(NC(=O)CCC(=O)N(Cc2ccco2)C(C(=O)NC(C)C)c2ccc(F)cc2)c1 (stereo not given) | i | 0.12 | . | . | .
O=[N+]([O-])c1ccc(C2CCCC/C2=N/OCc2ccccc2F)c([N+](=O)[O-])c1 (stereo not given) | -10.1* | -10.1 | -36.0%* | i | i | KCNQ2 patch conf=i
O=C(Cc1sc(Nc2ccccc2)nc1-c1ccccc1)NCc1ccccc1 | -7.13* | -7.13 | i | i | i
Cc1ccc(S(=O)(=O)Cn2nnnc2C(C(C)C)N2CCC(O)CC2)cc1 (stereo not given) | i | 0.49 | . | . | .
COc1ccc(CCN(C)C(=O)c2cc(-c3ccccc3)nc3ccccc23)cc1OC | i | . | . | . | .
CC(NC(=O)/C(C#N)=C/c1ccc(Cl)c([N+](=O)[O-])c1)c1ccccc1 (stereo not given) | -10.9* | -10.9 | -25.5%* | i | i | KCNQ2 patch conf=i
COc1ccc(C(CNC(=O)c2ccc(S(=O)(=O)N3CCCC3)cc2)N2CCOCC2)cc1 (stereo not given) | i | . | . | . | .
Cc1ccc(N2CCN(C(=O)c3cc(COc4c(C)cccc4C)on3)CC2)c(C)c1 | i | . | . | . | .
CC(C)C[C@H](NC(=O)N1CCn2c1nc1ccccc12)C(=O)NCc1ccccc1 | -6.68* | -6.68 | i | i | i
O=C(Nc1ccc(Br)c(C(F)(F)F)c1)c1ccccc1 | -7.71* | -7.71 | i | i | i
CCN(CC(=O)NCc1ccc(F)cc1)C(=O)c1cc2ccccc2o1 | i | 0.21 | . | . | .
O=C(/C=C/c1ccccc1)NNC1=NS(=O)(=O)c2ccccc21 | i | . | . | . | .
COc1ccc(C(=O)/C=C/c2cn(CC(O)CN3CCN(C)CC3)c3ccccc23)cc1OC (stereo not given) | i | . | . | . | .
c1cnc(Oc2ccc(-c3nnco3)cc2)cn1 | i | 1.49 | . | . | .
O=[N+]([O-])c1cccc(/C=N\N2CCN(Cc3ccccc3Cl)CC2)c1 | -7.26* | -7.26 | i | i | i
CCN(C(=O)c1cc2c(=O)[nH]c3ccc(C)cc3c2s1)c1ccccc1C | i | 0.05 | . | . | .
SMILES | KCNQ2 inh | KCNQ2 enhance | KCNQ2 inh conf | KCNQ1 spec | CHO Tl ctr | others
C/C(=C/c1ccccc1)C(=O)N1CCN(c2ccc(F)cc2)CC1 | i | . | . | . | .
O=c1cc(-c2cccs2)oc2ccc(Cl)cc12 | i | 1.25 | . | . | .
CC[n+]1c(/C=C/c2ccc(OC(C)=O)c(OC)c2)ccc2ccccc21 | i | . | . | . | .
CCOc1ccc(NC(=O)CC2C(=O)N(c3ccccc3)C(=O)N2CCc2cccs2)cc1 (stereo not given) | i | 1.81 | . | . | .
CCCn1c(CNC(=O)Cc2ccccc2)nc2ccccc21 | -6.74* | -6.74 | i | i | i
CCOC(=O)N1CCC(NC(=O)CSCc2nc(-c3ccc(OC)cc3)oc2C)CC1 | i | . | . | . | .
Cc1ccc(OCc2nnc(SCC(=O)Nc3cccc4ccccc34)n2-c2ccccc2)cc1 | -8.54* | -8.54 | i | i | i
COC(=O)c1ccc(COC(=O)c2ccc(SC)cc2OC)cc1 | i | . | . | . | .
CCn1c(SCC(=O)NC2CCCc3ccccc32)nnc1-c1cccs1 (stereo not given) | i | . | . | . | .
O=C(CSc1nc2ccccc2[nH]1)N/N=C/c1ccco1 | i | 0.86 | . | . | .
Cc1ccc(C(=O)c2cc([N+](=O)[O-])ccc2N2CCCCC2)cc1C | i | . | . | . | .
CC(C)=C(NC(=O)c1ccccc1Br)C(=O)NCCc1nc2ccccc2[nH]1 | i | . | . | . | .
